Assay results from PubChem BioAssay AID504329 (Southern Research Specialized Biocontainment Screening …, 2011).
In all, about 340,000 compounds went through this assay and about 1,000 (0.29%) were called active. No stated cut-off is given here; in the data, inconclusive means inhibition above about 27% without an active follow-up result; inactive means below that. Only a sample is shown. Results with a measured potency or affinity are listed apart.

Assay: H1N1 influenza NS1A inhibitors, functional cell based assay (AID 504329)
Conditions: percent inhibition, at 12.5 µM, hits give high values
In the case of `Cc1c(CNC2CCCC(C)C2C)c(C(=O)O)c(C)n1Cc1ccccc1` (stereo not drawn), the inhibition is reported as -12.9% (inactive). In the case of `CC(C)NC(=O)NC(=O)COC(=O)c1cc(S(=O)(=O)N2CCCCC2)ccc1N1CCOCC1`, the inhibition is reported as -4.42% (inactive). In the case of `Cc1ccc(S(=O)(=O)N2CCCC2C(=O)OCc2ccccc2)cc1` (stereo not drawn), the inhibition is reported as 1.42% (inactive). For `Oc1ccccc1C(Nc1nccs1)c1ccc2cccnc2c1O` (stereo not drawn), the inhibition was 21.5% (inactive). With `Oc1c(C(Nc2cccc(C(F)(F)F)c2)c2cccnc2)ccc2cccnc12` (stereo not drawn) the inhibition was -1.29% (inactive). In the case of `Cc1ccc2ccc(C(Nc3ccccn3)c3ccccc3)c(O)c2n1` (stereo not drawn), the inhibition is reported as 32.6% (inactive). With `COc1ccccc1NC(c1cccnc1)c1ccc2cccnc2c1O` (stereo not drawn) the inhibition was 17.3% (inactive). In the case of `Cc1ccc2ccc(C(Nc3cccc(C(F)(F)F)c3)c3cccnc3)c(O)c2n1` (stereo not drawn), the inhibition is reported as 11.9% (inactive). For `Cc1cc(NC(c2ccc(Cl)cc2)c2ccc3cccnc3c2O)no1` (stereo not drawn), the inhibition was -17.5% (inactive). For `COc1ccc(C(Nc2cc(C)ccn2)c2ccc3ccc(C)nc3c2O)cc1` (stereo not drawn), the inhibition was 7.32% (inactive). In the case of `Cc1ccnc(NC(c2ccccc2)c2ccc3cccnc3c2O)c1` (stereo not drawn), the inhibition is reported as 7.45% (inactive). With `CC(C)CNC(=O)COc1cccc(C(=O)NCc2ccccc2)c1` the inhibition was -16.8% (inactive). In the case of `O=C(CN1C(=O)c2cccc3cccc1c23)NCc1cccnc1`, the inhibition is reported as -7.77% (inactive). In the case of `Cc1cc(S(=O)(=O)Nc2ccc(N3CCOCC3)cc2)ccc1Br`, the inhibition is reported as 9.89% (inactive). In the case of `Cc1ccc(-n2nc3c(=O)n(CCCC(=O)NCc4cccc(F)c4)nc(C)c3c2C)cc1`, the inhibition is reported as 4.12% (inactive). With `Cc1c2cnn(CC(=O)NCCN3CCOCC3)c(=O)c2c(C)n1Cc1ccccc1` the inhibition was 7.12% (inactive). In the case of `Cc1ccc(Nc2nc(N)nc(CSc3nnnn3-c3ccccc3)n2)cc1`, the inhibition is reported as -1.1% (inactive). With `COc1cccc(CN(C)C(=O)c2ccc(NS(=O)(=O)c3ccc4[nH]c(=O)[nH]c4c3)cc2)c1OC` the inhibition was -3.23% (inactive). With `CC(C(=O)Nc1cccc(S(=O)(=O)N2CCOCC2)c1)N1CCN(C/C=C/c2ccccc2)CC1` (stereo not drawn) the inhibition was -4.15% (inactive). With `CCOC(=O)Cc1csc(NS(=O)(=O)c2ccc(NC(C)=O)cc2)n1` the inhibition was -2.56% (inactive). For `Cc1cc(C)c(S(=O)(=O)/N=C2\C=C(NS(=O)(=O)c3ccccc3)C(=O)c3ccccc32)c(C)c1`, the inhibition was 0.45% (inactive). With `Cc1ccc(S(=O)(=O)/N=C2\C=C(Nc3cccc(C(=O)O)c3)C(=O)c3ccccc32)c(C)c1` the inhibition was 25.4% (inactive). For `CCc1ccc(S(=O)(=O)/N=C2\C=C(Nc3cccc(C(=O)O)c3)C(=O)c3ccccc32)cc1`, the inhibition was 24.6% (inactive). In the case of `O=C(O)c1ccc(NC2=C/C(=N/S(=O)(=O)c3ccccc3)c3ccccc3C2=O)cc1`, the inhibition is reported as 15.2% (inactive). With `O=C(COC(=O)c1c(F)cccc1F)Nc1ccc(N2CCCCC2)cc1` the inhibition was -4.21% (inactive). For `CCOc1ccc(-n2c(SCc3cc(=O)oc4cc(C)c(C(C)C)cc34)nnc2-c2cccnc2)cc1`, the inhibition was 2.59% (inactive). For `COc1ccc(C2CC3(CC(C)(C)NC(SC)=N3)Oc3cc(O)cc(C)c32)cc1` (stereo not drawn), the inhibition was 2.74% (inactive). In the case of `CCCN1CCC(NC(=O)C2CCCCC2C(=O)O)CC1` (stereo not drawn), the inhibition is reported as -9.23% (inactive). With `CC(c1ccon1)N(C)C(=O)c1ccc(OC2CCN(C(=O)C3CC3)CC2)cc1` (stereo not drawn) the inhibition was 1.15% (inactive). In the case of `CC(=O)c1ccc(N=c2scc(C)n2C(C)C)cc1`, the inhibition is reported as 2.71% (inactive). In the case of `CCN(CC)c1ccc(C=NN2CCCCCC2)cc1`, the inhibition is reported as 1.15% (inactive). With `Clc1ccc(/C=N/N2CCCCC2)cc1` the inhibition was 10.3% (inactive). For `COc1ccc(CNCC2COc3ccccc3O2)cc1` (stereo not drawn), the inhibition was -2.36% (inactive). For `O=C(CC1C[C@H](C(=O)N2CCCCC2)[C@@]2(CCc3ccccc3)c3[nH]c4ccccc4c3CCN2C1=O)NCCCn1ccnc1` (stereo partly drawn), the inhibition was -10.1% (inactive). In the case of `CCN1C(=O)/C(=C2\SC(=S)N(NC(=O)c3ccccc3O)C2=O)c2ccccc21`, the inhibition is reported as -6.27% (inactive). In the case of `CCCN1/C(=C2/SC(=S)N(CC)C2=O)C=Cc2ccccc21`, the inhibition is reported as -4.1% (inactive). In the case of `CCN1C(=O)/C(=C2\C=Cc3ccccc3N2CC)OC1=S`, the inhibition is reported as 20.4% (inactive). With `CCN1/C(=C2\OC(=S)N(C)C2=O)C=Cc2ccccc21` the inhibition was 4.12% (inactive). In the case of `COCCN1C(=O)/C(=C2/C(=O)N(CC(=O)Nc3ccccc3Cl)c3ccccc32)SC1=S`, the inhibition is reported as 1.06% (inactive). With `CCN1C(=C2C(=O)c3ccccc3C2=O)C=Cc2ccccc21` the inhibition was -0.12% (inactive). In the case of `CN1C(=O)/C(=C2/C=Cc3ccccc3N2CCCS(=O)(=O)O)SC1=S`, the inhibition is reported as 8.55% (inactive). For `CCN1/C(=C2/SC(=S)N(C)C2=O)C=Cc2cc(C)ccc21`, the inhibition was 9.87% (inactive). For `CC(SCc1ccccc1)C(=O)Nc1ccccc1F` (stereo not drawn), the inhibition was 4.17% (inactive). For `N#Cc1c(Sc2ncc(C(F)(F)F)cc2Cl)nsc1C/C=N\OCc1ccccc1Br`, the inhibition was -7.95% (inactive). In the case of `Cn1nc(C(C)(C)C)cc1C(=O)NNC(=O)c1ccc(C(F)(F)F)cc1`, the inhibition is reported as -21.4% (inactive). For `O=C(NNc1cccc(Cl)n1)c1ccccc1CC[N+](=O)[O-]`, the inhibition was -1.98% (inactive). In the case of `CCn1nc(NS(=O)(=O)c2ccc([N+](=O)[O-])cc2)c2cc3ccccc3nc21`, the inhibition is reported as 4.22% (inactive). For `CCC(C)(C)C1CCC2(CC1)NC(=O)N(CC(=O)N(C)Cc1ccc3c(c1)OCCO3)C2=O` (stereo not drawn), the inhibition was -14.3% (inactive). In the case of `CCN1/C(=C2\C(=O)N(C)C(=S)N2C)C=Cc2ccccc21`, the inhibition is reported as 6.98% (inactive). With `CCN1C(=O)/C(=c2\o/c(=C3\C=Cc4ccccc4N3CC)c(=O)n2CC)SC1=S` the inhibition was 19.6% (inactive). For `O=C(NCCO)Nc1ccc(Cl)cc1`, the inhibition was 0.44% (inactive). In the case of `Cc1ccc(S(=O)(=O)CCC(=O)Nc2nccs2)cc1`, the inhibition is reported as 6.51% (inactive). In the case of `O=C(Cc1c[nH]c2ccccc12)NNCc1ccc(N(CCCl)CCCl)cc1`, the inhibition is reported as 14.4% (inactive). With `Oc1[nH]c2ccccc2c1N=Nc1ccc(F)cc1` the inhibition was -3.37% (inactive). For `O=C(O)c1ccc(N=Nc2c(O)[nH]c3ccccc23)cc1`, the inhibition was -7.55% (inactive). For `O=C(Cc1ccc(Cl)c(Cl)c1)N1CCOCC1`, the inhibition was -9.69% (inactive). In the case of `Cc1ccc(C(=O)N/N=C\c2ccccc2[N+](=O)[O-])cn1`, the inhibition is reported as 4.04% (inactive). With `O=C(N/N=C\c1cc2c(cc1[N+](=O)[O-])OCO2)c1cccs1` the inhibition was -1.36% (inactive). With `Cc1cc([N+](=O)[O-])cc(/C=N\NC(=O)C2COc3ccccc3O2)c1O` (stereo not drawn) the inhibition was 19.3% (inactive). With `O=C(N/N=C/c1cccc([N+](=O)[O-])c1O)C(O)(c1ccccc1)c1ccccc1` the inhibition was -8.83% (inactive). In the case of `O=C(N/N=C/c1ccccc1[N+](=O)[O-])c1cccs1`, the inhibition is reported as -0.41% (inactive). In the case of `Cc1cc(C(=O)N/N=C/c2cc(Cl)cc([N+](=O)[O-])c2O)n[nH]1`, the inhibition is reported as -7.04% (inactive). With `CCNC(=S)N(Cc1ccc2c(c1)OCO2)C1CC(=O)N(c2ccc(OC)cc2)C1=O` (stereo not drawn) the inhibition was -4.24% (inactive). For `O=C(NCCN1CCOCC1)C(=O)NCc1ccco1`, the inhibition was -2.57% (inactive). With `CC1CCC(NC(=O)CSc2nncs2)CC1` (stereo not drawn) the inhibition was 1.05% (inactive). In the case of `Cc1cc2nc(-c3ccc(SCC(=O)Nc4ccc(S(=O)(=O)NC5CC5)cc4)nc3)[nH]c2cc1C`, the inhibition is reported as -2.72% (inactive). With `C=CCOc1ccccc1/C=C/C(=O)O` the inhibition was 1.54% (inactive). In the case of `CN(C)c1cccc2c(/C=N/O)ccc(N(C)C)c12`, the inhibition is reported as 5.22% (inactive). With `CC(=O)c1ccc(N(C)C)c2c(N(C)C)cccc12` the inhibition was -6.19% (inactive). For `Cc1ccc(-n2nc(C)c3c2OC(N)=C(C#N)C3c2ccco2)cc1` (stereo not drawn), the inhibition was 15.8% (inactive). In the case of `Cc1nn(-c2ccccc2)c2c1C(c1cccs1)C(C#N)=C(N)O2` (stereo not drawn), the inhibition is reported as 11.8% (inactive). In the case of `Cc1ccc(-n2nc(C)c3c2OC(N)=C(C#N)C3c2ccncc2)cc1` (stereo not drawn), the inhibition is reported as -2% (inactive). With `Cc1nn(-c2ccccc2)c2c1C(c1ccccc1)C(C#N)=C(N)O2` (stereo not drawn) the inhibition was -4.13% (inactive).
